From PubChem BioAssay (NCATS)
Results filed as inconclusive are left out. The list shows a part of the results. Active and inactive are the calls of the source. Calls come from the whole dose curve; as a rule, active = well fitted curve in the direction sought with a large enough effect; inconclusive = small, poorly fitted or top-dose-only effect, or another doubt; inactive = no such curve, though single readings can be large; an effect the other way counts as inactive or inconclusive.

Assays:
[1] = molecular target: Rap guanine nucleotide exchange factor 4 (Homo sapiens) (UniProt Q8WZA2); experiment: Confirmatory qHTS for agonist of cAMP-regulated guanine nucleotide exchange factor 4 (EPAC2) (AID 1645884);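 note: nucleotide exchange releases bodipy-GDP from Rap1 and this lowers its fluorescence; nearly all actives have a fitted effect of over 65% in size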; note: potency is the fitted concentration of half-maximal effect; for activation: % is set by controls: 0 for no effect and ±100 for the full control effect
[2] = molecular target: Rap guanine nucleotide exchange factor 4 (Homo sapiens) (UniProt Q8WZA2); experiment: Confirmatory qHTS for antagonist of cAMP-regulated guanine nucleotide exchange factor 4 (EPAC2) (AID 1645885); note: nearly all actives have a fitted effect of over 25% in size; note: potency is the fitted concentration of half-maximal effect; for activity change, negative = inhibition: % is set by controls: 0 for no effect and ±100 for the full control effect
[3] = molecular target: Rap guanine nucleotide exchange factor 3 (Homo sapiens) (UniProt O95398); experiment: Counterscreen qHTS for antagonist of cAMP-regulated guanine nucleotide exchange factor 3 (EPAC1) (AID 1645888);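 note: fluorescence loss as bound BODIPY-GDP is released from Rap1B; % of control where 0% means no effect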
Outline: (§1)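 Rap1B–BODIPY-GDP (250 nM) with 50 uM GDP; compounds pin-transferred to 9.74 nM–152 uM final (activator) or from 7.32 nM upwards (inhibitor). Fluorescence Ex/Em 480/540 nm read at 5 and 30 min, then after adding cAMP or buffer, at room temperature.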

[4] = molecular target: Rap guanine nucleotide exchange factor 3 (Homo sapiens) (UniProt O95398); experiment: Counterscreen qHTS for agonist of cAMP-regulated guanine nucleotide exchange factor 3 (EPAC1) (AID 1645889); note: % of control where 0% means no effect; nearly all actives have a fitted effect of over 40% in size
Outline: as §1

[5] = molecular target: DNA polymerase eta (Homo sapiens) (UniProt Q9Y253); experiment: qHTS for Inhibitors of Polymerase Eta: Confirmatory Assay for Cherry-picked Compounds (AID 720502); conditions: Pol eta primer extension, TAMRA/BHQ fluorescence, 10 min; note: potency is the fitted concentration of half-maximal effect
Outline: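 Enzyme at 10 nM is mixed with pin-transferred compound and left 15 min at room temperature. Substrate (50 nM final) is then added, and plates are read at 0 min and after 10 min.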

Chain of Rap guanine nucleotide exchange factor 3 (Homo sapiens) (O95398 whole entry, looked up): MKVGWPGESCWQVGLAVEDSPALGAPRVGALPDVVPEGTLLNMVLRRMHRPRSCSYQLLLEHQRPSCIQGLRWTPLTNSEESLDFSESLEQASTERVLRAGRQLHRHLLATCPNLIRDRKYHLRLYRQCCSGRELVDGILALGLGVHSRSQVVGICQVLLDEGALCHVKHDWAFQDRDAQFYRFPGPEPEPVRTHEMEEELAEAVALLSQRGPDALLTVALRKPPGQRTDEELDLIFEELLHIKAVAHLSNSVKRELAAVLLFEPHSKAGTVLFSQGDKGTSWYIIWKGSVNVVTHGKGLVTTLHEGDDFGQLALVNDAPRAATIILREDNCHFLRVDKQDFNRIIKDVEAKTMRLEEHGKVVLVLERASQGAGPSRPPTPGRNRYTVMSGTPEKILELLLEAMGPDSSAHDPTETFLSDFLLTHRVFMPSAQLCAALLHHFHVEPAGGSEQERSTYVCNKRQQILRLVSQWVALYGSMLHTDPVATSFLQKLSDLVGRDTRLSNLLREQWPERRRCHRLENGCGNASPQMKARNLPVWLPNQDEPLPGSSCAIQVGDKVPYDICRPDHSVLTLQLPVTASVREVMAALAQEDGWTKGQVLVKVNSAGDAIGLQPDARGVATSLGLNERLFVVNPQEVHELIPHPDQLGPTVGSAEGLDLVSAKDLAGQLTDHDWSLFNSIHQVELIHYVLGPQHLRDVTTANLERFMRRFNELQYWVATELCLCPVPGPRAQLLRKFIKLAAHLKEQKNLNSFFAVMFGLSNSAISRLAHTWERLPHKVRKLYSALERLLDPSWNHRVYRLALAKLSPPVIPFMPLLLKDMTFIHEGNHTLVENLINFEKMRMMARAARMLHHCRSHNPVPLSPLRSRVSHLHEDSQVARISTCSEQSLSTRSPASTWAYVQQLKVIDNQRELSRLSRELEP
Chain of Rap guanine nucleotide exchange factor 4 (Homo sapiens) (Q8WZA2 whole entry, looked up): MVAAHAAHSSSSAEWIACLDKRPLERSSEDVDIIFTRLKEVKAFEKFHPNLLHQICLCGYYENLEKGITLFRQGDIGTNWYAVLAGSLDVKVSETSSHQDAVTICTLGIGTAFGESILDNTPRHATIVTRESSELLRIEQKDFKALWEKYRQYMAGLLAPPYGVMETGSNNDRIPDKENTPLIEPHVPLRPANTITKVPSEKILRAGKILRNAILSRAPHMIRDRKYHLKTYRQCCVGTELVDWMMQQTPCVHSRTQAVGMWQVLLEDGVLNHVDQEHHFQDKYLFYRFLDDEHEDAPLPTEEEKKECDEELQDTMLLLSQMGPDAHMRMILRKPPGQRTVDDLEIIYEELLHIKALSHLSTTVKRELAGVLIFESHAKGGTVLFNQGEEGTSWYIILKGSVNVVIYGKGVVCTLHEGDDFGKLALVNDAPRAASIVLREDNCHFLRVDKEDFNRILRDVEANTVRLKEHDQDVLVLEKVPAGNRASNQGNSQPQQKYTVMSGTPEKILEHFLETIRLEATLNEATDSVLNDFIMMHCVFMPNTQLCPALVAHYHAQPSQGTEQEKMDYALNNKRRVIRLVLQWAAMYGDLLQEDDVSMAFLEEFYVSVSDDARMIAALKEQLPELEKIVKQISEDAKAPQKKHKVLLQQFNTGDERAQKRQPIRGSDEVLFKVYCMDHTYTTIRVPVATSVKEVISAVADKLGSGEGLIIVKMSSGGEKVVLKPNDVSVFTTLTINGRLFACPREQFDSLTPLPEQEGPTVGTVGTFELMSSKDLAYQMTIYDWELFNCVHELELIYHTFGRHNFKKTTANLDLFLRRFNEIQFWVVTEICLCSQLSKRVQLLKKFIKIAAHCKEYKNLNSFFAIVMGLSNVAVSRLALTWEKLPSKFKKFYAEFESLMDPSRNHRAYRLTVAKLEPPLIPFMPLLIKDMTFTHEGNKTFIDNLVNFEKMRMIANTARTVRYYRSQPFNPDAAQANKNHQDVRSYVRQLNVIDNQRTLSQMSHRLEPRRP
Chain of DNA polymerase eta (Homo sapiens) (Q9Y253 whole entry, looked up): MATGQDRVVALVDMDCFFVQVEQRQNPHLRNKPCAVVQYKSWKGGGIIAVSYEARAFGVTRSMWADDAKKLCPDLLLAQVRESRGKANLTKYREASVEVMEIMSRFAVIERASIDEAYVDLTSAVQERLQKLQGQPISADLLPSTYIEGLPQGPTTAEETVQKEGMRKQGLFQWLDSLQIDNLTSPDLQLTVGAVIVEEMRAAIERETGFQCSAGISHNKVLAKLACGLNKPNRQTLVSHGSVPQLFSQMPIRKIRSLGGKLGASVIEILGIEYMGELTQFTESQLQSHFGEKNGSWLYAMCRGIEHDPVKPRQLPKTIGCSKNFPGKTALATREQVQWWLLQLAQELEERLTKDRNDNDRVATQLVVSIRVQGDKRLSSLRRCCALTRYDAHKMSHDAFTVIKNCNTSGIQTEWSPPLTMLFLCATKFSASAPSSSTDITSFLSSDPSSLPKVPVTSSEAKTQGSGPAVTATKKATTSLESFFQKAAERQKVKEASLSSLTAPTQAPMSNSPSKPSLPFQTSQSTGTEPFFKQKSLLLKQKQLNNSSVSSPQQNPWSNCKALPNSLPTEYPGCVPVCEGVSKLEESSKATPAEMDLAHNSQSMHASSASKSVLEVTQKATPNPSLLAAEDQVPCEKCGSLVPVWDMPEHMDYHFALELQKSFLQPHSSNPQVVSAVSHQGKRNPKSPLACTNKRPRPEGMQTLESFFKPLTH

Cc1ccc(C(=O)N(Cc2ccco2)Cc2sccc2C)cc1
inactive: Potency [1] | Potency [2] | Potency [3]

COc1ccc(OC)c(C2=CC(=O)C[C@H](c3ccc4c(c3)OCO4)C2)c1
inactive: activation [1] 11.2% [at 17.1 µM, percent relative to cAMP agonist control] | Potency [2] | activity change, negative = inhibition [3] -6.17% [at 30.8 µM]

CNc1ccc(/C=C(\CCC(=O)O)c2nc3ccccc3s2)cc1[N+](=O)[O-]
inactive: activation [1] 0% [at 17.1 µM, percent relative to cAMP agonist control] | Potency [2] | activity change, negative = inhibition [3] -16.8% [at 30.8 µM] | activation [4] 19.8% [at 30.8 µM]

CCOC(=O)c1c(CSc2ccccc2)n(C)c2cc(Br)c(OCC(O)CNC(CO)(CO)CO)cc12 (centres undefined)
inactive: Potency [3] | Potency [4]
active: Potency [1] 89.1 µM | Potency [2] 26.9 µM

COc1cccc(/C=N/Nc2ccc(S(=O)(=O)Nc3ccccc3C(=O)O)cc2[N+](=O)[O-])c1O
inactive: activation [1] 3.64% [at 17.1 µM, percent relative to cAMP agonist control] | Potency [2] | activity change, negative = inhibition [3] -5.08% [at 30.8 µM] | activation [4] 20% [at 30.8 µM]
active: Potency [5] 67.5 µM

S=c1[nH]nc(-c2cc(-c3ccccc3)n[nH]2)n1/N=C/c1ccc(Cl)c(Cl)c1
inactive: activation [1] 2.21% [at 17.1 µM, percent relative to cAMP agonist control] | Potency [2] | activity change, negative = inhibition [3] -11.9% [at 30.8 µM] | activation [4] 18.4% [at 30.8 µM]

NC(N)=N/N=C/c1ccc(OCc2ccc(Cl)cc2Cl)cc1
inactive: activation [1] 3.24% [at 17.1 µM, percent relative to cAMP agonist control] | Potency [2] | activity change, negative = inhibition [3] 10.5% [at 30.8 µM] | activation [4] 27.4% [at 30.8 µM]

CCc1ccc(N=C2NC(=O)/C(=C/c3ccc(OCC(=O)O)c(OC)c3)S2)cc1
inactive: Potency [1] | Potency [2] | Potency [3]

COc1ccc(CN(Cc2ccco2)C(=O)c2ccccc2F)cc1
inactive: Potency [1] | Potency [2] | Potency [3]

COc1cc(/C=C2\CCn3c2nc2cc(C(=O)O)ccc2c3=O)ccc1OC(F)F
inactive: Potency [1] | Potency [2] | Potency [3] | Potency [4]

CC(/C=C1\SC(=S)N(c2ccc(C(=O)O)cc2)C1=O)=C\c1ccccc1
inactive: activation [1] 7.79% [at 17.1 µM, percent relative to cAMP agonist control] | Potency [2] | activity change, negative = inhibition [3] 1.04% [at 30.8 µM] | activation [4] 18.6% [at 30.8 µM]

COc1ccc2c(c1)C(SCC(=O)NCCc1ccc(Cl)cc1)CC(C)(C)O2 (centres undefined)
inactive: activation [1] 12.3% [at 17.1 µM, percent relative to cAMP agonist control] | Potency [2] | activity change, negative = inhibition [3] 8.95% [at 30.8 µM]

CCOC(=O)c1cc(-c2ccc(/C=C3/C(=O)N(c4ccc(C(=O)O)cc4)N=C3C)o2)ccc1Cl
inactive: Potency [1] | Potency [2] | Potency [3] | Potency [4]

CCOc1ccc(/C=C2\SC(=S)N(NS(=O)(=O)c3ccccc3)C2=O)cc1OC
inactive: Potency [3] | Potency [4]
active: Potency [1] 112 µM | Potency [2] 37.9 µM

O=C(c1ccccc1Br)N(Cc1ccccc1)c1ccccc1
inactive: activation [1] 0.0919% [at 17.1 µM, percent relative to cAMP agonist control] | Potency [2] | activity change, negative = inhibition [3] -1.15% [at 30.8 µM]

CC1(C)CC2CC(C)(CN2C(=O)c2cc(-c3ccccc3O)on2)C1 (centres undefined)
inactive: activation [1] 10.5% [at 17.1 µM, percent relative to cAMP agonist control] | Potency [2] | activity change, negative = inhibition [3] 5.82% [at 30.8 µM] | activation [4] 17.1% [at 30.8 µM]

CCOc1cc(/C=C2\SC(=Nc3ccc(CC)cc3)NC2=O)ccc1OCC(=O)O
inactive: Potency [1] | Potency [2] | Potency [3] | Potency [4]

Oc1ccccc1N=Cc1c(O)ccc2ccccc12
inactive: activation [1] 0% [at 17.1 µM, percent relative to cAMP agonist control] | Potency [2] | activity change, negative = inhibition [3] -12% [at 30.8 µM]

O=C(N/N=C/c1ccc(O)c(O)c1)C1c2ccccc2Oc2ccccc21
inactive: Potency [1] | Potency [2] | Potency [3]

Oc1ccc(NCc2cccc(OCc3ccc(F)cc3)c2)cc1
inactive: activation [1] 10.4% [at 17.1 µM, percent relative to cAMP agonist control] | Potency [2] | activity change, negative = inhibition [3] -11.4% [at 30.8 µM]

COc1ccc(C(=O)c2ccc(Br)cc2)c(OC)c1OC
active: Potency [2] 6.01 µM
inactive: Potency [1] | Potency [3] | Potency [4]

COc1ccc(CCn2c(O)cc3nn(-c4nc5ccccc5s4)c(=O)c-3c2C)cc1
inactive: Potency [1] | Potency [2] | Potency [3] | Potency [4]

O=c1oc2c3c(ccc2c2ccccc12)OCN(Cc1cccc(Cl)c1)C3
inactive: Potency [1] | Potency [2] | Potency [3] | Potency [4]

O=C(CSc1ncnc2[nH]ncc12)Nc1cccc(Oc2ccccc2)c1
inactive: activation [1] 10.9% [at 17.1 µM, percent relative to cAMP agonist control] | Potency [2] | activity change, negative = inhibition [3] -9.96% [at 30.8 µM]

COc1cc2ccccc2cc1C(=O)NC(=S)Nc1cccc(C(=O)O)c1
inactive: activation [1] 3.08% [at 17.1 µM, percent relative to cAMP agonist control] | Potency [2] | activity change, negative = inhibition [3] -9.48% [at 30.8 µM] | activation [4] 7.44% [at 30.8 µM]

O=C(O)c1ccc(N/N=C/c2ccc(-c3ccc(Cl)cc3Cl)o2)cc1
inactive: Potency [1] | Potency [2] | Potency [3]

Cc1nc2c3cc(F)ccc3n(Cc3ccccc3F)c2s1
inactive: activation [1] 1.97% [at 17.1 µM, percent relative to cAMP agonist control] | Potency [2] | activity change, negative = inhibition [3] -7.48% [at 30.8 µM]

Cc1ccc(NS(=O)(=O)c2cccc3cccnc23)c(Cl)c1
inactive: Potency [1] | Potency [2] | Potency [3] | Potency [4]

COc1ccc(C2Nc3ccccc3-c3cc(C)nn32)c(OC)c1 (centres undefined)
inactive: Potency [1] | Potency [2] | Potency [3]
